Experimental data reported in PubChem BioAssay (NCI).
Compounds without any hit were thinned out: in the full panel of roughly 79,000, 15% have a hit. The source made the active and inactive calls. Rule as the data show it: active = growth inhibition above about 70%; inactive = the rest.

Tests used:
[1] = NCI Yeast Anticancer Drug Screen. Data for the rad50 strain (AID 155);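 also: 0% = growth of vehicle-only cultures of the same strain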; settings: S. cerevisiae rad50 strain growth inhibition; at 50.0 µM; stronger effect = higher value
How it was run: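 Readout: growth inhibition relative to vehicle-treated cultures. Compound exposure was carried out in a genetically defined yeast strain deficient in DNA damage repair.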

[2] = NCI Yeast Anticancer Drug Screen. Data for the mec2-1 strain (AID 157); settings: S. cerevisiae mec2-1 strain, at 50.0 µM, stronger effect = higher value
How it was run: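 Readout is yeast growth inhibition, normalised to vehicle-treated controls, in the mec2-1 strain exposed to compound.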

[3] = NCI Yeast Anticancer Drug Screen. Data for the sgs1 mgt1 strain (AID 161);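 also: 0% = growth of cultures given vehicle only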; settings: S. cerevisiae sgs1 mgt1 strain, at 50.0 µM, stronger effect = higher value
How it was run: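 Yeast cells carrying a defined DNA-repair defect were exposed to test compounds. Growth inhibition was measured relative to vehicle-treated controls.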

[4] = NCI Yeast Anticancer Drug Screen. Data for the cln2 rad14 strain (AID 165);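 also: 0% = growth equal to vehicle treated cultures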; settings: S. cerevisiae cln2 rad14 strain, at 50.0 µM, stronger effect = higher value
How it was run: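 Relative to vehicle controls, growth inhibition of compound-treated cln2 rad14 yeast was recorded.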

[5] = NCI Yeast Anticancer Drug Screen. Data for the bub3 strain (AID 167); settings: S. cerevisiae bub3 mutant strain, at 50.0 µM, stronger effect = higher value
How it was run: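 Readout: yeast growth inhibition, expressed relative to vehicle-only wells. The test organism is a mutant strain from a panel with lesions in DNA repair or checkpoint genes.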

[6] = NCI Yeast Anticancer Drug Screen. Data for the mlh1 rad18 strain (AID 175); settings: S. cerevisiae mlh1 rad18 strain growth inhibition; at 50.0 µM; stronger effect = higher value
How it was run: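 Test agents were incubated with a yeast strain of defined genotype (DNA damage repair defect). Inhibition of growth was derived by comparison with vehicle-exposed cultures.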

Measured: growth inhibition

CC(C)CN(CC(C)C)C(=O)C1CCCC[C@@H]1C(=O)O (some centres undefined)
inactive: [1] 16.9% | [2] 15.2% | [3] 5.8% | [4] 18.7% | [5] 16.4% | [6] 22.4%

O=[N+]([O-])c1cc(Br)cc2c1nc(NCCO)c1ccccc12
active: [1] 90.8% | [2] 79.5% | [3] 96.8% | [4] 88.2% | [5] 86.8% | [6] 97%

Cc1ccc2c(c1)SN(CN1C(=O)c3ccccc3C1=O)N2
inactive: [1] -37.1% | [2] -43.6% | [3] -7.15% | [4] -19% | [5] -38.7% | [6] -28.9%

Cc1ccc(S(=O)(=O)N/N=C2/C(=O)NC(=O)C(=O)C2c2nc3ccccc3s2)cc1 (centres undefined)
inactive: [1] 12.4% | [2] -2.6% | [3] 13.6% | [4] -19.1% | [5] 8.45% | [6] 12.4%

S=c1cc(S)nc[nH]1
inactive: [1] 29% | [2] 8.3% | [3] 11.9% | [4] 20.9% | [5] 23.9% | [6] 9.45%

COc1cc(Br)c(C=Nc2cccc3ccc(OS(=O)(=O)c4ccc([N+](=O)[O-])cc4)cc23)cc1OC
inactive: [1] 7.6% | [2] -16.6% | [3] 0.65% | [4] 4.3% | [5] 5.5% | [6] 15.6%

CCCCOC(=O)c1ccc(OC(=O)Nc2ccccc2)cc1
inactive: [1] 11.2% | [2] 6% | [3] 11.4% | [4] 7.7% | [5] 17.6% | [6] 3.7%

CCC(C(O)c1ccc(Cl)cc1)[N+](=O)[O-] (centres undefined)
inactive: [1] 29.9% | [2] 21.7% | [3] 35.9% | [4] 3.05% | [5] 4.65% | [6] 43.7%

CCOC(=O)C(NC(=O)c1cccc(Cl)c1)(Nc1ccc(S(=O)(=O)Nc2cc(C)on2)cc1)C(F)(F)F (centres undefined)
inactive: [1] 67.2% | [2] 69.3%
active: [3] 82.3% | [4] 84.7% | [5] 79.2% | [6] 91%

Cc1ccc(C(=O)N/N=C/c2ccccc2Cl)cc1
inactive: [1] -3.15% | [2] 49.1% | [3] 33.8% | [4] -20.4% | [5] 34.9% | [6] 26.6%

Cc1cccc(Cl)c1N=Nc1c(C)nn(C(N)=S)c1C
inactive: [1] 29.8% | [2] 8.75% | [3] 38% | [4] -33% | [5] -0.55% | [6] 17.1%

NCC=C1C2CC3CC(C2)CC1C3
inactive: [1] 1.9% | [2] -7.25% | [3] 1.4% | [4] -26.4% | [5] -13.7% | [6] 12.6%

c1ccc2c(c1)CCc1ccccc1N=N2
inactive: [1] -8.1% | [2] -1.55% | [3] -17.1% | [4] -30.4% | [5] -1.4% | [6] 5.35%

O=c1[nH]c2nc3ccccc3c(=O)n2/c1=C/c1ccc(Cl)cc1
inactive: [1] -1.6% | [2] 18.2% | [3] 43.4% | [4] 29.6% | [5] 14.1% | [6] -17.2%

O=c1/c(=C\c2ccccc2Cl)sc2n1CCN=2
inactive: [1] 22.2% | [2] 5.8% | [3] 4.9% | [4] 15.4% | [5] 11.3% | [6] 24.9%

CC(c1ccccc1O)C1CCCCC1N=O (centres undefined)
inactive: [1] -0.15% | [2] 3% | [3] 16.1% | [4] -48.5% | [5] 15.2% | [6] -4.15%

CCc1cc2c(cc1C(=O)/C=C\c1cccc3ccccc13)C(C)(C)CCC2(C)C
inactive: [1] 13.1% | [2] -5.35% | [3] 8.15% | [4] -20.1% | [5] -3.5% | [6] 15%

CCOC(=S)SC1OC(COC(C)=O)C(OC(C)=O)C(OC(C)=O)C1OC(C)=O (centres undefined)
inactive: [1] 57.5% | [2] 11.4% | [3] 55.2% | [4] 45.8% | [5] 17.2% | [6] 10.7%

c1ccc(-c2cc3nc4ccccc4nc3o2)cc1
inactive: [1] -6.65% | [2] -10.6% | [3] -13% | [4] 1.6% | [5] 2.15% | [6] -4.4%
